Laboratory results: PubChem BioAssay (EPA / NIEHS)
Records with an inconclusive call do not appear. The source holds several records for some structures; these can differ, active in one and inactive in another. Activity calls are given as the source filed them. How the source made its calls, unless noted: active means hit-call score of the fitted dose curve at least 0.9, where 1 is the maximum; inconclusive means response in the unintended direction; inactive means score below 0.9.

Tests used:
[1] = read-out: Thyroid Hormone Responsive (THRSP), THRSP (gene 7069); test: LTEA_HepaRG_THRSP: Life Technologies and Expression Analysis (LTEA) Assay for Thyroid Hormone Responsive (THRSP) using HepaRG (AID 2283536; active means hit-call score of the fitted dose curve at least 0.9, where 1 is the maximum; inactive means score below 0.9); conditions: mRNA level, 48 h; actives raise or lower the signal
Procedure, shortened: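 mRNA induction or loss relative to 0.5% DMSO vehicle was fitted bidirectionally across an eight-point curve whose highest exposure was 100 uM. Human HepaRG liver cells received chemicals in duplicate over 48 h before RNA extraction.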

[2] = read-out: Cellular tumor antigen p53 (Homo sapiens) (UniProt P04637); test: LTEA_HepaRG_TP53: Life Technologies and Expression Analysis (LTEA) Assay for Tumor Protein P53 (TP53) using HepaRG (AID 2283537; active means hit-call score of the fitted dose curve at least 0.9, where 1 is the maximum; inactive means score below 0.9); conditions: mRNA level, 48 h; actives raise or lower the signal
Procedure, shortened: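 HepaRG, 48 h exposure, top 100 uM, half-log 8-point, 0.5% DMSO vehicle, duplicates. Read: TP53 mRNA by TaqMan qRT-PCR, normalised to ACTB/GAPDH/POLR2A; bidirectional fit vs DMSO.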

[3] = read-out: UDP glucuronosyltransferase (UGT1A1), UGT1A1 (gene 54658); test: LTEA_HepaRG_UGT1A1: Life Technologies and Expression Analysis (LTEA) Assay for UDP glucuronosyltransferase (UGT1A1) using HepaRG (AID 2283538; active means hit-call score of the fitted dose curve at least 0.9, where 1 is the maximum; inactive means score below 0.9); conditions: mRNA level, 48 h; actives raise or lower the signal
Procedure, shortened: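 Readout is UGT1A1 transcript level by qRT-PCR, normalized to three housekeeping genes, after 48 h chemical treatment of HepaRG cells. Concentrations ran from 100 uM down in half-log steps with 0.5% DMSO, and gain or loss relative to DMSO was fitted.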

[4] = read-out: UDP glucuronosyltransferase (UGT1A6), UGT1A6 (gene 54578); test: LTEA_HepaRG_UGT1A6: Life Technologies and Expression Analysis (LTEA) Assay for UDP glucuronosyltransferase (UGT1A6) using HepaRG (AID 2283539; active means hit-call score of the fitted dose curve at least 0.9, where 1 is the maximum; inactive means score below 0.9); conditions: mRNA level, 48 h; actives raise or lower the signal
Procedure, shortened: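 HepaRG, 48 h post-plating switch to serum-free induction medium; chemical 48 h, 100 uM top, half-log x8, duplicate, 0.5% DMSO. Phenobarbital 1mM induction control. UGT1A6 mRNA by TaqMan qRT-PCR; gain/loss fit vs DMSO.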

[5] = read-out: X-box binding protein 1 (XBP1), XBP1 (gene 7494); test: LTEA_HepaRG_XBP1: Life Technologies and Expression Analysis (LTEA) Assay for X-box binding protein 1 (XBP1) using HepaRG (AID 2283540; active means hit-call score of the fitted dose curve at least 0.9, where 1 is the maximum; inactive means score below 0.9); conditions: mRNA level, 48 h; actives raise or lower the signal
Procedure, shortened: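 Transcript levels of XBP1, measured by qRT-PCR and normalised to three housekeeping genes, were fitted bidirectionally relative to 0.5% DMSO controls. Human HepaRG cells received eight-point half-log dilutions from 100 uM for 48 h.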

[6] = LTEA_HepaRG_LDH_cytotoxicity: Cytotoxicity Assessment in the Life Technologies and Expression Analysis (LTEA) Assay (AID 2283563);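 on AC50: LDH activity released into spent culture medium as a marker of cell death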
Procedure, shortened: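 Cells were thawed and plated for 48 h. Medium was then replaced with serum-free induction medium. Chemicals (8 half-log points, maximum 100 uM, 0.5% DMSO) were added in duplicate for 48 h, after which spent medium was assayed for LDH.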

[7] = TOX21_p53_BLA_p2_viability: Viability Assessment in the Tox21 HCT-116 p53 Agonism Beta-lactamase Assay, Phase 2 (AID 2283591);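 further: compound exposure lasted 16 h at 37 °C; actives lower the ATP signal meaning cytotoxicity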
Procedure, shortened: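 Cytotoxicity readout: CellTiter-Glo ATP luminescence, 30 min at room temperature, after the beta-lactamase read. Cells were HCT116 exposed 16 h at 37C to compounds pin-transferred at 217-fold dilution from DMSO stocks.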

[8] = biological target: Cellular tumor antigen p53 (Homo sapiens) (UniProt P04637); test: TOX21_p53_BLA_p2_ratio: Tox21 HCT-116 p53 Agonism Beta-lactamase Assay, Ratio, Phase 2 (AID 2283592)
Procedure, shortened: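 HCT116 p53-bla; 4000 cells/well; 5 h pre-incubation; cpd in DMSO, 217-fold dilution; 16 h 37C/5% CO2; CCF4-AM 2 h RT; Ex 405, Em 460/530 ratio; DMSO = baseline; positive fitting direction.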

[9] = TOX21_p53_BLA_p3_viability: Viability Assessment in the Tox21 HCT-116 p53 Agonism Beta-lactamase Assay, Phase 3 (AID 2283593);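 further: cells exposed to compound for 16 h before reading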
Procedure, shortened: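 Cellular ATP was quantified by CellTiter-Glo luminescence, read after 30 min at room temperature. Beforehand, HCT116 cells (4000/well) received compound 5 h post-seeding, 217-fold diluted from DMSO, then incubated 16 h at 37C.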

[10] = biological target: Cellular tumor antigen p53 (Homo sapiens) (UniProt P04637); test: TOX21_p53_BLA_p3_ratio: Tox21 HCT-116 p53 Agonism Beta-lactamase Assay, Ratio, Phase 3 (AID 2283596)
Procedure, shortened: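 HCT116 p53-bla cells (4000/well) given compound in DMSO (217-fold dilution) after 5 h, incubated 16 h at 37C. CCF4-AM substrate 2 h at room temperature; 460/530 nm emission ratio, gain fitted against DMSO.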

[11] = TOX21_p53_BLA_p4_viability: Viability Assessment in the Tox21 HCT-116 p53 Agonism Beta-lactamase Assay, Phase 4 (AID 2283597);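 further: hits lower the luminescence signal meaning cytotoxicity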
Procedure, shortened: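 Cells plated, 5 h pre-incubation; DMSO compounds pinned (217-fold dilution); 16 h, 37C/5% CO2; CCF4-AM 2 h RT; CellTiter-Glo 30 min RT; luminescence read.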

[12] = biological target: Cellular tumor antigen p53 (Homo sapiens) (UniProt P04637); test: TOX21_p53_BLA_p5_ratio: Tox21 HCT-116 p53 Agonism Beta-lactamase Assay, Ratio, Phase 5 (AID 2283599)
Procedure, shortened: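 Beta-lactamase reporter ratio (blue 460 nm over green 530 nm, 405 nm excitation) after 2 h CCF4-AM loading, in HCT-116 cells exposed 16 h at 37 C to compounds pinned at 217-fold dilution. Increases relative to DMSO baseline scored.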

[13] = TOX21_p53_BLA_p5_viability: Viability Assessment in the Tox21 HCT-116 p53 Agonism Beta-lactamase Assay, Phase 5 (AID 2283600)
Procedure, shortened: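 4000 cells/well; 5 h pre-incubation; DMSO compounds pin-transferred, 217-fold dilution; 16 h, 37C/5% CO2; CCF4-AM 2 h RT; CellTiter-Glo 30 min RT; luminescence.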

[14] = biological target: Cellular tumor antigen p53 (Homo sapiens) (UniProt P04637); test: TOX21_p53_BLA_p4_ratio: Tox21 HCT-116 p53 Agonism Beta-lactamase Assay, Ratio, Phase 4 (AID 2283601)
Procedure, shortened: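 Signal is the blue/green (460nm/530nm) ratio of cleaved versus uncleaved CCF4-AM substrate, read after 2 h substrate loading. Cells were HCT116 carrying the p53-responsive beta-lactamase reporter, dosed 16 h at 37C, 5% CO2; CellTiter-Glo measured in parallel.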

[15] = Tanguay_ZF_120hpf_MORT_legacy: (Legacy) Oregon State University Tanguay Lab 120 Hour Post-fertilization zebrafish Assay for Mortality (AID 2283633);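 on AC50: fitted as increase in binary mortality versus DMSO negative control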
Procedure, shortened: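 5D WT zebrafish, chorion removed 4 hpf; 1 embryo/well from 6 hpf; static exposure to 120 hpf, 28C, dark, sealed. Final DMSO 0.64%. Readout: binary mortality, brightfield, 24 + 120 hpf; DMSO as negative control.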

[16] = Tanguay_ZF_120hpf_AXIS_legacy: (Legacy) Oregon State University Tanguay Lab 120 Hour Post-fertilization zebrafish Assay for Body Axis Malformation (AID 2283635);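 on AC50: potency for an increased fraction of larvae scored with body axis malformation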
Procedure, shortened: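 Chorion is removed with pronase at 4 hpf, then single 6 hpf embryos are dosed (final DMSO 0.64%) and held statically at 28C in sealed, foil-covered plates. At 120 hpf body axis malformation is recorded as present or absent.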

[17] = Tanguay_ZF_120hpf_EYE_legacy: (Legacy) Oregon State University Tanguay Lab 120 Hour Post-fertilization zebrafish Assay for Eye Malformation (AID 2283636)
Procedure, shortened: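 Read-out is binary presence or absence of eye malformation, scored by brightfield microscopy at 120 hpf. Single larvae were exposed from 6 hpf in embryo medium containing 0.64% DMSO, with DMSO as baseline.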

[18] = Tanguay_ZF_120hpf_SNOU_legacy: (Legacy) Oregon State University Tanguay Lab 120 Hour Post-fertilization zebrafish Assay for Snout Malformation (AID 2283637)
Procedure, shortened: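 Snout malformation read as a yes/no call on brightfield images of 120 hpf larvae (Tropical 5D strain). Static exposure began at 6 hpf on dechorionated embryos in 0.64% DMSO, with gain of signal analysed versus DMSO controls.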

[19] = Tanguay_ZF_120hpf_YSE_legacy: (Legacy) Oregon State University Tanguay Lab 120 Hour Post-fertilization zebrafish Assay for Yolk Sac Edema (AID 2283634);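 on AC50: actives raise the incidence of yolk sac edema above the DMSO baseline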
Procedure, shortened: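 Dechorionate (pronase, 4 hpf) → place one 6 hpf embryo per well → static compound exposure, sealed and foil-covered, 28C, to 120 hpf → record yolk sac edema as present or absent. Final DMSO 0.64%.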

[20] = ATG_XTT_Cytotoxicity: Cytotoxicity Assessment in the Attagene TRANS-FACTORIAL HepG2 Assay (AID 2283584)
Procedure, shortened: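 Cells: human HepG2, transiently transfected with MRTU reporter constructs. Exposure 24 h. Readout: XTT, cell number. Baseline/neg ctrl DMSO; loss-of-signal scored.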

Measured: AC50

Cellular tumor antigen p53 (Homo sapiens), sequence (P04637 whole entry, looked up): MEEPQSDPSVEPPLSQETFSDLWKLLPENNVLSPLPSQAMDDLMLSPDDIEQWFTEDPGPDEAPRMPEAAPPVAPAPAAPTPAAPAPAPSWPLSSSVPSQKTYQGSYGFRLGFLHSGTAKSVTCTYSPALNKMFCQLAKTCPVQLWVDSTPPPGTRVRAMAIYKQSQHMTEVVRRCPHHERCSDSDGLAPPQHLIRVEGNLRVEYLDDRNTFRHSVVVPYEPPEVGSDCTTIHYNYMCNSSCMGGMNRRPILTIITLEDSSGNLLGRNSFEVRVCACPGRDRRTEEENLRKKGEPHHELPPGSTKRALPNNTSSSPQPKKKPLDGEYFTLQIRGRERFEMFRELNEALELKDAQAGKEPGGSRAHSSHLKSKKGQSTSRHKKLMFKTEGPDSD

Cc1cc(C2CC2)nc(Nc2ccccc2)n1
active: [1] 50 µM | [3] 50 µM | [6] 73.7 µM | [7] 62.2 µM | [11] 64.9 µM | [14] 72.6 µM
inactive: [2] | [4] | [5] | [8] | [9] | [10] | [12] | [13] | [15] | [16] | [17] | [18]

CCCCOC(=O)c1ccccc1C(=O)O
active: [3] 17 µM
inactive: [1] | [2] | [4] | [5] | [6] | [7] | [8] | [10] | [11] | [12] | [13] | [15] | [19] | [16] | [17] | [18]

C[Si](Cn1cncn1)(c1ccc(F)cc1)c1ccc(F)cc1
inactive: [2] | [7] | [8] | [9] | [10] | [11] | [12] | [13] | [14] | [15]
active: [1] 5.9 µM | [3] 66.3 µM | [4] 50 µM | [5] 90 µM | [6] 33.4 µM | [7] 23.1 µM | [11] 53 µM | [14] 55.6 µM | [19] 40.9 µM | [16] 10.3 µM | [17] 46.9 µM | [18] 12 µM

CCOP(=S)(OCC)Oc1ccc([N+](=O)[O-])cc1
active: [3] 10.6 µM | [8] 89.3 µM
inactive: [1] | [2] | [4] | [5] | [6] | [7] | [8] | [9] | [10] | [12] | [15] | [19] | [16] | [17] | [18]

CCCSP(=O)(OCC)Oc1ccc(Br)cc1Cl (stereo not given)
inactive: [1] | [2] | [4] | [5] | [6] | [7] | [8] | [10] | [11] | [12] | [13] | [14] | [15] | [19] | [16] | [18]
active: [3] 15.1 µM

C#CC(C)(C)NC(=O)c1cc(Cl)cc(Cl)c1
inactive: [1] | [2] | [4] | [5] | [6] | [20] | [7] | [8] | [9] | [10] | [11] | [12] | [13] | [14] | [15] | [19] | [16]
active: [3] 13 µM

Nc1nc(N)nc(NC2CC2)n1
inactive: [1] | [2] | [3] | [4] | [5] | [6] | [7] | [8] | [9] | [10] | [11] | [12] | [13] | [14] | [15] | [19] | [16] | [17] | [18]

CC[C@H](C)[C@H]1O[C@]2(C=C[C@@H]1C)C[C@@H]1C[C@@H](C/C=C(\C)[C@@H](O[C@H]3C[C@H](OC)[C@@H](O[C@H]4C[C@H](OC)[C@@H](NC)[C@H](C)O4)[C@H](C)O3)[C@@H](C)/C=C/C=C3\CO[C@@H]4[C@H](O)C(C)=C[C@@H](C(=O)O1)[C@]34O)O2
active: [2] 86.7 µM | [3] 12.7 µM | [4] 12.5 µM | [5] 12.8 µM | [6] 18.2 µM | [7] 13.5 µM | [8] 59.1 µM | [9] 14.4 µM | [10] 54.1 µM | [11] 8.89 µM | [12] 56.9 µM | [13] 14.9 µM | [14] 32.7 µM | [15] 5.52 µM | [19] 0.247 µM
inactive: [1] | [16] | [17] | [18]

COP(=O)(NC(C)=O)SC (stereo not given)
inactive: [1] | [2] | [3] | [4] | [5] | [6] | [7] | [8] | [9] | [10] | [11] | [12] | [14] | [15] | [19] | [16] | [17] | [18]

CCc1cccc(C)c1N(C(=O)CCl)C(C)COC (stereo not given)
inactive: [1] | [2] | [4] | [5] | [6] | [20] | [7] | [8] | [9] | [10] | [11] | [12] | [13] | [14] | [15] | [19] | [16] | [17] | [18]
active: [3] 20.5 µM
